NPC1 promoter act: qHTS Assay for NPC1 Promoter Activators. Huh7 NPC1 promoter luciferase reporter, 24 h. actives 2.4% (n = 320,000). Potency, µM (doses to about 9.22 µM), inactives show at the top dose activation, hits mostly activators; further: % of control where 0% means no effect; nearly all actives have a fitted effect of over 60% in size
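Quantitative HTS used a cell-based reporter: Huh7 cells stably bearing the NPC1 promoter upstream of luciferase were treated with compounds for 24 h, and promoter activation was read as luminescence.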
Rab9 prom act: qHTS Assay for Rab9 Promoter Activators | Huh7 Rab9 promoter-luciferase reporter, luminescence, 24 h | AID 485297, 2010 | actives 2.8% (n = 320,000) | Potency, µM (top dose mostly 9.22 µM), for the others: at the top dose activation, negative = inhibition, actives largely listed as activators; further: % of control where 0% means no effect; nearly all actives have a fitted effect of over 60% in size
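Cell-based reporter: Huh7 stable for Rab9 promoter-driven luciferase, plated in reduced-serum medium with 10% FBS at 1500 cells/well, compound-treated 24 h at 37 °C, luminescence read after 10 min reagent.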
FLuc counter: qHTS profiling assay for firefly luciferase inhibitor/activator using purifed enzyme and Km concentrations of substrates (counterscreen for miR-21 project) | Luciferin 4-monooxygenase (Photinus pyralis), P08659 | purified FLuc, Km substrates, luminescence inhibition | Potency, µM (titrated, usually from 57.5 µM), for the others: at the highest dose activity change, negative = inhibition, usual class: inhibitors | actives 6.9% (n = 360,000);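 further: plate controls were vehicle for no effect and reference inhibitor for full effect; nearly all actives have a fitted effect of over 55% in size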
Target sequence (P08659 whole entry, looked up): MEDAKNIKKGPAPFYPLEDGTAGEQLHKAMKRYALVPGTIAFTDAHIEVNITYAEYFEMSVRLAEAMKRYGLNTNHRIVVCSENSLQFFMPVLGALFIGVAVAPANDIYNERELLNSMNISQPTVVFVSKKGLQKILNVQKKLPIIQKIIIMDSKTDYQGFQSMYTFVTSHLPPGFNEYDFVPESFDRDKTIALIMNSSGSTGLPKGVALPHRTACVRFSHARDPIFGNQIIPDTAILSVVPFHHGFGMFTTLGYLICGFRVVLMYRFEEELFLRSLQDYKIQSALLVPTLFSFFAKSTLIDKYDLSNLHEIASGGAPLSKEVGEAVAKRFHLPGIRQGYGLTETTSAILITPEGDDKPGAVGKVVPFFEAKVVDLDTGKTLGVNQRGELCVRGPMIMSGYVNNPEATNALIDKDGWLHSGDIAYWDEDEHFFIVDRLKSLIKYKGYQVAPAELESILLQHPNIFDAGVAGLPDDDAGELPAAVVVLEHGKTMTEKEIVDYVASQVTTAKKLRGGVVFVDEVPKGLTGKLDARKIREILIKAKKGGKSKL
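Biochemical qHTS of compounds, final roughly 60 µM downward over six points, against 10 nM purified firefly luciferase using Km concentrations of substrates (10 uM D-luciferin, 10 uM ATP) in Tris acetate pH 7.5 buffer; luminescence output.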
ELG1 genotox: qHTS screen for small molecules that induce genotoxicity in human embryonic kidney (HEK293T) cells expressing luciferase-tagged ELG1; HEK293T ELG1-luciferase reporter, luminescence, 16 h; Potency, µM (series often up to 46 µM), for inactives: at the top dose activity change, positive = activation, hits mostly activators; actives 1.3% (n = 330,000); further: % of control where 0% means no effect; nearly all actives have a fitted effect of over 60% in size
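ELG1-luciferase HEK293T cells, 2,000/well; compound pinned in; 16 hr, 37 °C, 5% CO2; ONE-Glo, 30 min RT; luminescence on CCD imager.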
SMN2 splice up: qHTS Assay for Enhancers of SMN2 Splice Variant Expression; actives 2.8% (n = 210,000); HEK293 SMN2-luciferase splicing reporter, luminescence, 30-36 h; Potency, µM (top dose mostly 46.1 µM), without a hit: at the top dose activity change, positive = activation, hits mostly activators; AID 1458, 2008; further: % of control where 0% means no effect; nearly all actives have a fitted effect of over 55% in size
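HEK293 cells carry an SMN2 minigene-luciferase reporter in which exon 7 inclusion puts luciferase in frame. Cells were seeded at 2000 cells/well, attached for 10-12 hours, then exposed to compounds for 30-36 hours at 37C before ONE-Glo luminescence.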
Active calls of the source: *; u = inconclusive; x = no result shown; [ ] = remark or other dose. Shown are actives, neighbours in structure and some others; about 7.5% of the full set was active somewhere. The call rests on the fitted dose curve; in most records, active means well fitted curve in the direction sought with a large enough effect; inconclusive means small, poorly fitted or top-dose-only effect, or another doubt; inactive means no such curve, though single readings can be large; an effect the other way counts as inactive or inconclusive. Potency means the concentration at half of the fitted maximal effect.

SMILES	NPC1 promoter act	Rab9 prom act	FLuc counter	ELG1 genotox	SMN2 splice up
Cc1ccc2nc(/C(C#N)=C/c3ccc(O)c(O)c3)[nH]c2c1	-1%	u	19µM*	u	x
CC(C)c1ccc(-c2cc(C(=O)NN3CCN(C)CC3)c3ccccc3n2)cc1	u	u	0.6µM*	u	u
CCOC(=O)c1cnn(-c2ccccn2)c1N	4µM*	4µM*	21µM*	u	x
Cc1ccc(Cn2c(CCNC(=O)C(C)C)nc3ccccc32)cc1	x	x	-2%	x	-7%
COc1ccc(CCNC(=O)CCc2cn(C)c3ccccc23)c(OC)c1OC	-4%	-1%	-2%	-2%	x
O=C(Nc1ccc(F)cc1F)C1CCCN(c2ncnc3c2nc2n3CCCCC2)C1 (stereo not given)	-3%	-2%	5%	-6%	x
Cc1cccc(CNc2ncnc3ccc(-c4ccc(C(=O)N(C)C)cc4)cc23)c1	x	x	x	x	3%
C/C(=N\NC(=O)C1COc2ccccc2O1)c1ccc(C)o1 (stereo not given)	6%	-1%	0%	3%	-18%
Cc1ccccc1-n1sc2cc(F)ccc2c1=O	10%	5%	11µM*	-10%	-48%
CCCCc1nn2c(=O)cc(CN(CC)c3ccccc3)nc2s1	x	x	-12%	x	x
N#C/C(=C\c1ccc(OCc2ccc(Cl)cc2)cc1)C(=O)Nc1cccc(C(=O)O)c1	14%	10%	-19%	u	x
Cc1cc(=O)n(CC(=O)Nc2cc(Cl)ccc2C)c(C(C)C)n1	-2%	3%	0%	-2%	-4%
COc1cc(Cl)c(C)cc1NC(=O)c1cc2ccc3cccnc3c2[nH]1	x	x	-7%	x	x
N#Cc1ccc(CN2CCN(C(=O)C3CC(=O)N(c4ccccc4F)C3)CC2)cc1 (stereo not given)	x	x	x	-3%	x
COc1ccc2oc(C(=O)NN3C(C)CCCC3C)c(C)c2c1 (stereo not given)	-7%	-4%	-2%	1%	13%
COc1cc(NC(=O)c2ccccc2Cl)ccc1NC(=O)c1ccco1	2.5µM*	2.8µM*	11µM*	u	22µM*
O=C(COC(=O)c1ccc(F)c(S(=O)(=O)N2CCOCC2)c1)c1ccc(Cl)cc1	-2%	2%	8.5µM*	-1%	x
O=C(OCc1ccc(Cl)cc1)c1cnccn1	4%	6%	-4%	-1%	19%
Cc1cc2ccccc2n1CCNC(=O)C1CCCCC1	-2%	2%	0%	23µM*	-56%
O=C(Nc1ncccn1)c1ccc(C(F)(F)F)cc1	0%	-5%	19µM*	3%	-1%
CCn1ccnc1CN(C)C(=O)c1cc(COc2ccccc2SC)on1	u	2.8µM*	12µM*	u	x
Cc1cc(C(=O)N/N=C/c2ccc(Cl)c([N+](=O)[O-])c2)c(C)n1-c1ccc(F)cc1	-8%	-10%	-11%	u	-21%
CCn1nnc(NC(=O)c2cccnc2)n1	1%	0%	5%	1%	14%
O=C(COc1ccccc1)NC(=S)N1CCc2ccccc21	12%	17%	u	3%	u
CCCCSc1nnc(-c2ccccc2NC(C)=O)c(=O)[nH]1	-2%	12%	-16%	3%	x
SMILES	NPC1 promoter act	Rab9 prom act	FLuc counter	ELG1 genotox	SMN2 splice up
CC(c1ccccc1)N1CC(C(=O)N2CCN(Cc3ccc(C#N)cc3)CC2)CC1=O (stereo not given)	-3%	-5%	1%	-4%	x
Cc1cc(C(=O)CSc2nnc(Nc3ccccc3)s2)c(C)n1CC1CCCO1 (stereo not given)	3%	12%	11µM*	-4%	-20%
C/C(CC(=O)Nc1ccc(N(C)C)cc1)=N\NC(=O)c1ccc(C(C)(C)C)cc1	-1%	14%	u	0%	x
COc1ccc(S(=O)(=O)Nc2cccc(-c3ccc(N4CCCCC4)nn3)c2)cc1F	x	x	2.7µM*	x	x
COc1ccc(-c2noc(-c3ccoc3C)n2)cc1OC	-3%	1%	1%	3%	x
Cc1ccc(S(=O)(=O)N/N=C\c2cn(CC(N)=O)c3ccccc23)cc1	0%	-3%	u	-8%	x
Cc1cc(C(=O)OCC(=O)NC2CCC(C)CC2)c(C)o1 (stereo not given)	0%	0%	-3%	0%	x
CCOC(=O)c1nc2sc3c(c2c(=O)[nH]1)CCC(C)C3 (stereo not given)	-5%	-2%	17µM*	1%	x
CN(C)S(=O)(=O)c1cc(NC(=O)COC(=O)/C=C/c2ccco2)ccc1Cl	-1%	-2%	u	4%	x
CCOC(=O)N1CCN(C(=O)CN(c2cc(C)ccc2OC)S(=O)(=O)c2ccc(C)cc2)CC1	x	x	-2%	x	7%
COCCCn1c(=S)[nH]c2sc3c(c2c1=O)CCCS3	19%	11%	11µM*	-7%	-28%
C(=N\Nc1ccccn1)/c1ccc(N2CCOCC2)cc1	3.2µM*	2.8µM*	6µM*	u	13µM*
O=c1cc(-c2ccccc2Cl)oc2cc(O)cc(O)c12	7%	12%	27µM*	5%	-5%
O=C(NNC1=NS(=O)(=O)c2ccccc21)c1cccc([N+](=O)[O-])c1	14%	3%	12µM*	2%	x
COc1ccc(C2C(C(=O)Nc3ccc(C)cc3C)=C(C)Nc3nc4ccccc4n32)c(OC)c1 (stereo not given)	x	x	3%	x	-21%
Cc1ccc(OCc2ccc(C(=O)O)o2)c([N+](=O)[O-])c1	u	u	27µM*	6%	u
COC(=O)c1ccccc1NC(=O)Nc1nnc(N2CCCCC2C)s1 (stereo not given)	1%	-2%	4%	1%	3%
Cc1ccn2c(Nc3ccc4c(c3)OCCO4)c(-c3cccs3)nc2c1	x	x	9.5µM*	x	-2%
COC(=O)c1c(-c2ccncc2)csc1NC(=O)c1ccoc1C	2.8µM*	2µM*	8.5µM*	u	11µM*
CCOC(=O)c1ccc(NC2SC(=O)N(Cc3cccc(C(=O)O)c3)C2=O)cc1 (stereo not given)	x	x	24µM*	x	u
Cc1c(C)n(Cc2ccc(F)cc2)c2ccc(C(=O)NCc3ccco3)cc12	x	x	0%	x	x
CCC1Oc2ccccc2C(=O)N(CC(=O)c2ccc3c(c2)OCCO3)C1=O (stereo not given)	u	u	4.8µM*	u	x
CCc1ccc(C(=O)COC(=O)c2cc([N+](=O)[O-])ccc2N2CCOCC2)cc1	-27%	-9%	0%	-4%	x
O=C(O/N=C(\c1ccccc1)c1ccccn1)c1ccc(Cl)c(Cl)c1	-3%	-3%	2%	0%	-26%
CCN(CC(=O)NC1CCS(=O)(=O)C1)C(=O)c1ccc(OC)c([N+](=O)[O-])c1 (stereo not given)	-2%	-4%	9%	0%	x
CC1CCN(c2ccc(NC(=O)c3cccnc3)cc2)CC1	u	u	12µM*	11%	28µM*
Cc1ccc(Nc2ncnc3sc(C)c(C)c23)cc1	0%	29%	21µM*	u	u
O=C(NCc1ccccc1)c1cc(-c2ccncc2)nc2ccccc12	0%	5%	-18%	-8%	x
COc1ccc2c(=O)c3ccccc3oc2c1	3.5µM*	u	12µM*	u	x
